{"source": "PubChem BioAssay (EPA / NIEHS)", "note": "Active and inactive are the calls of the source. The calls were made as follows: active = hit-call score of the fitted dose curve at least 0.9, where 1 is the maximum; inactive = score below 0.9."}
{"read-out": "Heat shock 70 kDa protein 1 (HSPA1A), gene 3303", "assay": "LTEA_HepaRG_HSPA1A: Life Technologies and Expression Analysis (LTEA) Assay for Heat shock 70 kDa protein 1 (HSPA1A) using HepaRG (AID 2283502)", "details": "mRNA level, 48 h; actives raise or lower the signal", "method": "LTEA_HepaRG is a cell based, multiplexed-readout assay that uses HepaRG, a human liver cell line, with measurements taken at 48 hours after chemical dosing on a 96-well plate.LTEA_HepaRG_HSPA1A is one of 102 assay component(s) measured in the LTEA HepaRG cell culture assay. It is a marker of Oxidative Stress.Data from the assay component LTEA_HepaRG_HSPA1A was analyzed into 1 endpoint. This assay endpoint, LTEA_HepaRG_HSPA1A, was analyzed with bidirectional fitting relative to DMSO as the negative control and baseline of activity. Using a type of inducible reporter, measures of mRNA induction for gain or loss-of-signal activity can be used to understand regulation of transcription factor activity. To generalize the intended target to other relatable targets, this assay endpoint is annotated to the dna binding intended target family, where the subfamily is heat shock protein.\nA total of 1060 chemcials from the ToxCast library were tested in eight-point concentration-response experiments. Cell culture and cytotoxicity assays were conducted at Thermo Fisher Scientific's Custom Services facility (Madison, WI). A single lot of human HepaRG cells (Thermo Fisher Scientific, Frederick, MD) was used for the cell culture experiments. 96-well format collagen type I coated plates of human HepaRG cells were prepared using established methods. Briefly, cryopreserved HepaRG cells were thawed, plated at a density of approximately 100,000 cells/well in HepaRG Thaw, Plate, and General Purpose media (HPRG770, Thermo Fisher Scientific), and incubated for 48 hours. 0.5% DMSO was selected as vehicle control to balance the requisite need of DMSO in HepaRG cultures to maintain differentiation (for example, baseline metabolism, proportions of hepatocytes vs. cholangiocytes), while enabling further hepatic receptor pathway activation (for example, PXR and CAR) in response to chemical exposure. 48 hours after plating, the culture medium was replaced with HepaRG Serum-Free Incudtion Media. Cells were exposed to each test chemical in duplicate and maintained in CO2 incubators for another 48 hours. Chemical plates were thawed to room temperature and 200x concentrations of treatment groups were prepared. 8-point conentration-reponse curves were made with the highest exposure at 100 uM, followed by half-log dilutions, all in 0.5% DMSO. Each test plate contained variouse controls, induction positive controls (1mM phenobarbital), cytotoxicity positive controls ([…] aflatoxin B1), vehicle controls (0.5% DMSO), and total lysis controls (0.5% DMSO). Cell morphology images were taken using an Essen IncuCyte FLR automated microscope, with six 96-well plates imaged in about 24 minutes. Images were captured and exported and JPEG files. Spent culture media was transfered to black-well plates for the LDH assay, and remaining media was sorted at -80 C for later use. Cells were treated with RLT buffer and frozen until shipped for gene expression analysis. Total RNA was isolated from the cell suspension in 75 uL of Buffer RLT (Qiagen, Germantown, MD 20874) by Quintiles/Expression Analysis (Durham, NC) using a custom isolation procedure. Total RNA from each plate well was transferred to a preamplification plate. Fluidigm's 96.96 Dynamic ArrayTM (Fluidigm, Amsterdam, the Netherlands) technology was used for gene expression analyses by quantitative reverse transcription polymerase chain reaction (qRT-PCR, performed by Quintiles/Expression Analysis, Durham, NC)89. Standard TaqManTM Assays (Applied Biosystems/ThermoFisher Scientific, Foster City, CA) were used to assess the expression of 93 genes selected based on their selectivity and sensitivity to important hepatic receptors known to be modulated by environmental chemicals; importance in human hepatocyte functionality; and hepatotoxicity. […]"}
{"smiles": "CCCCCCCCCCCCO", "outcome": "inactive"}
{"smiles": "CN1C(=O)CC[C@H]1c1cccnc1", "outcome": "inactive"}
{"smiles": "CCCCCCCC[Si](OCC)(OCC)OCC", "outcome": "inactive"}
{"smiles": "C[C@]12CC[C@@H]3c4ccc(O)cc4CC[C@H]3[C@@H]1CCC2=O", "AC50": "33.2 µM (active)"}
{"smiles": "CCCC(=O)OCCC(C)C", "outcome": "inactive"}
{"smiles": "Cc1cc(F)ccc1-c1cc(N2CC[C@@H](O)[C@H]2CO)ncc1N(C)C(=O)C(C)(C)c1cc(C(F)(F)F)cc(C(F)(F)F)c1", "AC50": "70.1 µM (active)"}
{"smiles": "Cc1cccc2ccccc12", "outcome": "inactive"}
{"smiles": "c1ccc(C[n+]2cccc3ccccc32)cc1", "AC50": "22.8 µM (active)"}
{"smiles": "O=c1ccc2ccccc2o1", "outcome": "inactive"}
{"smiles": "CN(C)c1ccc(C(=C2C=CC(=[N+](C)C)C=C2)c2ccc(N(C)C)cc2)cc1", "AC50": "86.5 µM (active)"}
{"smiles": "COc1cc(C(=O)NC2CCN(C)CC2)ccc1Nc1ncc2c(n1)N(C1CCCC1)CC(F)(F)C(=O)N2C", "AC50": "31.7 µM (active)"}
{"smiles": "CC[C@@H]1C[C@H](N(Cc2cc(C(F)(F)F)cc(C(F)(F)F)c2)C(C)=O)c2cc(C(F)(F)F)ccc2N1C(=O)OC(C)C", "outcome": "inactive"}
{"smiles": "CC1=CC(=O)/C(=C(/C)O)C(=O)O1", "outcome": "inactive"}
{"smiles": "NCc1cccc(C2CCN(C(=O)c3ccc(C#Cc4ccccc4F)o3)CC2)c1", "outcome": "inactive"}
{"smiles": "c1ccc2n[nH]nc2c1", "outcome": "inactive"}
{"smiles": "CC(C)(C)c1cc(/C=C2\\SC(N)=NC2=O)cc(C(C)(C)C)c1O", "outcome": "inactive"}
{"smiles": "CCCCCCCCCCCC[N+](C)(C)C", "AC50": "80.9 µM (active)"}
{"smiles": "Cc1ccc(C(C)C)cc1", "outcome": "inactive"}
{"smiles": "CCCCCCCCCCCO", "outcome": "inactive"}
{"smiles": "CCO[Si](CCCNC(N)=O)(OCC)OCC", "outcome": "inactive"}
{"smiles": "O=C(O)c1ccccc1-n1cc(C(=O)O)c(=O)c2cc(Nc3c(F)cc(F)cc3Cl)c(Cl)cc21", "outcome": "inactive"}
{"smiles": "CC1(C)NC(=O)N(c2ccc([N+](=O)[O-])c(C(F)(F)F)c2)C1=O", "outcome": "inactive"}
{"smiles": "C[C@]12CC[C@@H]3c4ccc(O)cc4CC[C@H]3[C@@H]1CC[C@H]2O", "AC50": "12.5 µM (active)"}
{"smiles": "Cc1occc1C(=O)Nc1ccc(C(=O)N2CCC(F)(F)/C(=C\\C(=O)N3CCC(N4CCCCC4)CC3)c3ccccc32)cc1", "outcome": "inactive"}
{"smiles": "O=C1c2ccccc2C(=O)N1CCc1noc(-c2ccc(CN3CCCCCC3)s2)n1", "outcome": "inactive"}
{"smiles": "O=c1c(-c2ccc(O)cc2)coc2cc(O)cc(O)c12", "outcome": "inactive"}
{"smiles": "Cc1ncc(CO)c(CO)c1O", "outcome": "inactive"}
{"smiles": "O=C=NCCCCCCN=C=O", "outcome": "inactive"}
{"smiles": "CC(C)(C)c1csc(-c2cc3cc(OCc4ccccc4CC(=O)O)ccc3o2)n1", "AC50": "78 µM (active)"}
{"smiles": "CO[C@H]1/C=C/O[C@@]2(C)Oc3c(C)c(O)c4c(O)c(c(/C=N/N5CCN(C)CC5)c(O)c4c3C2=O)NC(=O)/C(C)=C\\C=C\\[C@H](C)[C@H](O)[C@@H](C)[C@@H](O)[C@@H](C)[C@H](OC(C)=O)[C@@H]1C", "outcome": "inactive"}
{"smiles": "CCOC(=O)O[C@H](C)OC(=O)c1ccc2c(c1)cc(C(=O)NC1CCN(C(C)C)CC1)n2Cc1cc(-c2ccc(Cl)s2)on1", "outcome": "inactive"}
{"smiles": "Clc1cc(Cl)c2c(c1)N=C1CCCCCN1C2", "outcome": "inactive"}
{"smiles": "CC(C)(O)c1ccc(CNC(=O)c2cccnc2Oc2ccc3nonc3c2)cc1", "outcome": "inactive"}
{"smiles": "CCN(Cc1cccnc1)C(=O)c1cccc(Cl)c1[C@]1(C)C(=O)N(Cc2ccc(OC)cc2OC)c2ccc(Cl)cc21", "AC50": "6.92 µM (active)"}
{"smiles": "OC12N=C(c3ccccc3)SC1Cc1cc(Cl)ccc12", "note": "(stereo not given)", "outcome": "inactive"}
{"smiles": "CCN(Cc1cccc(S(=O)(=O)O)c1)c1ccc(C(=C2C=CC(=[N+](CC)Cc3cccc(S(=O)(=O)O)c3)C=C2)c2ccccc2S(=O)(=O)[O-])cc1", "outcome": "inactive"}
{"smiles": "c1ccc2ccccc2c1", "outcome": "inactive"}
{"smiles": "CCCCOC(=O)c1ccc(O)cc1", "outcome": "inactive"}
{"smiles": "Cc1oc2c(NC(=O)c3c(Cl)cccc3Cl)cccc2c1C(C)(C)O", "AC50": "79.6 µM (active)"}
{"smiles": "COc1cccc([C@H](O)C2CCN(CCc3ccc(F)cc3)CC2)c1OC", "outcome": "inactive"}
